Screens deposited in PubChem by National Center for Advancing Translational Sciences (NCATS).
FBPA Giardia inh: blocks Giardia fructose-bisphosphate aldolase activity. Potency, µM (series often up to 59.6 µM), without a hit: at the top dose activity, negative = inhibition, most hits filed as inhibitors. A8B2U2. hit rate 0.71% among 290,000. AID 2451. purified Giardia FBPA; note: potency is the fitted concentration of half-maximal effect; % is set by controls: 0 for no effect and ±100 for the full control effect; nearly all actives have a fitted effect of over 55% in size
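40 nM FBPA preincubated 10 min at RT with compound (up to 57.5 uM final), then substrate plus GAPDH/TPI/NAD/arsenate coupling and diaphorase/resazurin added. Fluorescence read after 20 min at RT, 525/598 nm.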
LmPK inhibitor: LmPK (Leishmania mexicana) enzyme inhibition | Potency, µM (doses to about 57.5 µM), inactives show top-dose activity change, negative = inhibition, actives largely listed as inhibitors | Q27686 | hit rate 0.37% among 290,000 | purified LmPK, Kinase-Glo ATP luminescence, 1 h; note: potency is the fitted concentration of half-maximal effect; % is set by controls: 0 for no effect and ±100 for the full control effect
Target sequence (Q27686 whole entry, looked up): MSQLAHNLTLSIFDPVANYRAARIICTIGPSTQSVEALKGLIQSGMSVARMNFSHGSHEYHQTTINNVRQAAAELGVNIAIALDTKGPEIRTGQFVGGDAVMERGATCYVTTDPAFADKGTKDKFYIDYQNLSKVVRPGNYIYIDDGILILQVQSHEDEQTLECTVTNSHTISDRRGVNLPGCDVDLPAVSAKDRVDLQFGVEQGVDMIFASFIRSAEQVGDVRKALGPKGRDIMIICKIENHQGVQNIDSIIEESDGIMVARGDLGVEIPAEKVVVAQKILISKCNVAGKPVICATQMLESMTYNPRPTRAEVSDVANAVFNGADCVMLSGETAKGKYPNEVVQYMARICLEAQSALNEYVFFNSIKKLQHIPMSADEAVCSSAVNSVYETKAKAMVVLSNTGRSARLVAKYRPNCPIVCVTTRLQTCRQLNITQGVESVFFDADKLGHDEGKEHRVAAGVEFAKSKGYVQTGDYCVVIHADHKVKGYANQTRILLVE
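Pyruvate kinase activity monitored as ATP production (luciferase luminescence). Conditions: 0.1 nM enzyme, 0.5 mM PEP, 0.1 mM ADP, 1 h, RT; normalized against uninhibited and no-enzyme wells.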
Tb PYK inh: blocks Trypanosoma brucei pyruvate kinase; Q57TT1; TbPYK enzyme, Kinase-Glo Plus ATP luminescence, 45 min; Potency, µM (series often up to 76.8 µM), without a hit: top-dose activity, negative = inhibition, most hits filed as inhibitors; hit rate 0.12% among 410,000; note: potency is the fitted concentration of half-maximal effect; % is set by controls: 0 for no effect and ±100 for the full control effect; nearly all actives have a fitted effect of over 50% in size
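T. brucei PYK with substrate was exposed to pin-transferred compounds across a concentration series, then started with 130 uM ADP (final). After 45 min at room temperature, Kinase-Glo Plus luminescence was read, normalized and curve-fitted.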
Cycloheximide cs: counter-screen hit for Shiga toxin inhibitors, cycloheximide. max response, %. cell reporter, cycloheximide protein synthesis inhibition counterscreen. AID 2314. hit rate 12% among 300,000; in the data active = max response mostly above about 13%, no sharp cut-off; inactive = mostly below about 14%; note: read at 38.3 µM for the half of the compounds with a filed dose; 0% is about no effect
Sm TGR inh: S. mansoni TGR enzyme inhibition. purified TGR, DTNB reduction, TNB absorbance 405 nm. Potency, µM (titrated, usually from 114 µM), for inactives: at the top dose activity change, negative = inhibition, hits mostly inhibitors. hit rate 3% among 360,000; note: potency is the fitted concentration of half-maximal effect; % is set by controls: 0 for no effect and ±100 for the full control effect; nearly all actives have a fitted effect of over 60% in size
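Kinetic colorimetric format: TGR-catalysed, NADPH-driven DTNB reduction monitored via TNB absorbance. Enzyme dispensed at 20 nM; compound exposure 15 min at room temperature before reaction start.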
Shiga toxin inh: inhibitors of Shiga toxin in Vero cells; Vero cells, Shiga toxin protein synthesis inhibition reporter; inhibition, % at 38.7 µM; hit rate 9.2% among 290,000; AID 2315; in the data active = inhibition mostly above about 28%, no sharp cut-off; inactive = mostly below about 43%; note: 0% is about no effect
Starred values were filed as active, the others as inactive. The entries come from a sample that favours hits as a whole. Unless noted, calls come from the whole dose curve; as a rule, active = well fitted curve in the direction sought with a large enough effect; inconclusive = small, poorly fitted or top-dose-only effect, or another doubt; inactive = no such curve, though single readings can be large; an effect the other way counts as inactive or inconclusive.

`Cc1ccnc(Nc2nc(-c3ccc(O)c(O)c3)cs2)c1` gave FBPA Giardia inh -22.6%, LmPK inhibitor inconclusive, Tb PYK inh -6.6%, Cycloheximide cs 40.1*, Sm TGR inh inconclusive and Shiga toxin inh 96.8*.
For CN(C)c1ccc(/C=C2/NC(=O)NC2=O)cc1 the results were FBPA Giardia inh -0.8%, LmPK inhibitor -4.4%, Tb PYK inh -8.5%, Cycloheximide cs 25.3*, Sm TGR inh -4.5% and Shiga toxin inh active.
`CS(=O)(=O)N1CCN(c2nc(-c3ccccc3)cs2)CC1` gave FBPA Giardia inh 11.7%, LmPK inhibitor -0.6%, Tb PYK inh -15.9%, Cycloheximide cs 27.4*, Sm TGR inh 13.7% and Shiga toxin inh 64.4.
CC(C)NC(=O)c1noc2cc([N+](=O)[O-])ccc12 was read as FBPA Giardia inh 4.9%, LmPK inhibitor -1.8%, Tb PYK inh 1.2%, Cycloheximide cs 12.4*, Sm TGR inh 10.9% and Shiga toxin inh 103.8*.
For CC1CC(C)CN(C(=O)CSc2nnc(-c3ccc(F)cc3)o2)C1 (configuration not stated) the results were FBPA Giardia inh 1.4%, LmPK inhibitor 4.9%, Tb PYK inh -15.8%, Cycloheximide cs -8.5, Sm TGR inh 0.0% and Shiga toxin inh -5.2.
O=C(N/N=C\c1cc([N+](=O)[O-])ccc1N1CCCC1)c1ccccn1 was read as FBPA Giardia inh -4.1%, LmPK inhibitor 0.2%, Tb PYK inh -9.5%, Cycloheximide cs 21.6*, Sm TGR inh -23.3% and Shiga toxin inh 48.5*.
`CS(=O)(=O)n1nc(-c2ccc(Cl)cc2)nc1SCc1ccccc1` gave FBPA Giardia inh -0.2%, LmPK inhibitor 0.6%, Tb PYK inh -0.9%, Cycloheximide cs 39.2*, Sm TGR inh -11.9% and Shiga toxin inh 73.1*.
Screening COC(=O)C1=C(C)N(Cc2ccccc2)C(=S)N[C@H]1c1ccc(Br)cc1 returned FBPA Giardia inh 26.2%, LmPK inhibitor -10.4%, Tb PYK inh -0.6%, Cycloheximide cs -1.0, Sm TGR inh 12.7% and Shiga toxin inh 1.7.
For Clc1ccc(/C(Cc2nc3ccccc3[nH]2)=N\Nc2ccccc2)cc1 the results were FBPA Giardia inh -11.0%, LmPK inhibitor 13.8%, Tb PYK inh 0.0%, Cycloheximide cs 37.1*, Sm TGR inh -17.4% and Shiga toxin inh 34.3*.
`CC(=O)Nc1ccc(NC(=O)c2oc3c(c2C)-c2nn(Cc4ccccc4Cl)cc2CC3)cc1` gave Tb PYK inh -6.0% and Sm TGR inh 5.2%.
Screening CN(C)c1cc(O)c(C(=S)Nc2ccccc2)c(N(C)C)c1 returned FBPA Giardia inh inconclusive, LmPK inhibitor -0.1%, Tb PYK inh -0.8%, Cycloheximide cs 21.9*, Sm TGR inh inconclusive and Shiga toxin inh 40.9*.
Screening Cc1cccc(CSc2ncc(CO)n2Cc2ccc(F)cc2)c1 returned Tb PYK inh -0.6% and Sm TGR inh -0.7%.
For c1ccc(Nc2nnc(-c3cccnc3)s2)cc1 the results were FBPA Giardia inh 9.5%, LmPK inhibitor -3.2%, Tb PYK inh -2.6%, Cycloheximide cs 42.1*, Sm TGR inh 1.8% and Shiga toxin inh 69.0*.
CC(=O)Nc1cccc(NC(=O)c2ccco2)c1 was read as FBPA Giardia inh -6.8%, LmPK inhibitor -6.7%, Cycloheximide cs -1.7, Sm TGR inh inconclusive and Shiga toxin inh 13.7.
`O=C(Nc1cccc(-c2cn3c(n2)SCC3)c1)c1ccc(Br)o1` gave FBPA Giardia inh -2.6%, LmPK inhibitor 5.5%, Tb PYK inh 2.0%, Cycloheximide cs 16.6, Sm TGR inh 4.8% and Shiga toxin inh 28.6.
For COc1ccc(Br)cc1/C=C/C(=O)Nc1ccc2ccccc2c1 the results were FBPA Giardia inh 1.1%, LmPK inhibitor 1.0%, Tb PYK inh -1.5%, Cycloheximide cs 32.7*, Sm TGR inh 0.2% and Shiga toxin inh 20.0.
